In all, about 1,500 compounds went through this assay and about 1,300 (87%) were called active. No stated cut-off is given here; in the data, active means inhibition above about 9%; inactive means the rest. The set was probably picked from earlier hits. A selection follows.
Test: PG9 antibody small-molecule binding – biochemical, TR-FRET, confirmation (AID 651571)
Conditions: at 6.7 µM, stronger effect = higher value

| SMILES | inhibition |
| --- | --- |
| CC(=O)c1sc(NC(=O)CCCOc2ccccc2C)nc1C | 18.4% (active) |
| COc1ccc(-c2c(C)nn3c(N4CCC(C(=O)N5CCCCC5)CC4)cc(C)nc23)cc1OC | 13.9% (active) |
| COc1ccc(CC(=O)Nc2ccc(-c3nnc(-c4ccccc4)o3)cc2)cc1 | 18.3% (active) |
| Cn1c(=S)sc2ccc3ccccc3c21 | 11.9% (active) |
| COc1cccc(-n2c(SCC(=O)c3c[nH]c4ccccc34)nc3ccccc3c2=O)c1 | 27% (active) |
| Cc1nc2cc(NC(=O)CSc3nc4c(C)cccc4cc3C#N)ccc2s1 | 46.4% (active) |
| CCCCNC(=O)CSc1nc2n[nH]c(C)c2c(=N)n1-c1cccc(Cl)c1C | 38.3% (active) |
| N#Cc1c(-c2cccs2)nc(SCC(=O)c2ccc(Br)cc2)[nH]c1=O | 29.8% (active) |
| CC(=O)c1cc(C#N)c(SCC(=O)Nc2nccs2)nc1C | 27.5% (active) |
| CCOc1ccc2cc(C#N)c(SCC(=O)OC)nc2c1 | 48.4% (active) |
| COc1ccc(-n2nnnc2-c2nc3ccccc3s2)cc1 | 30.8% (active) |
| O=C(Nc1nnc(-c2ccccc2F)s1)c1ccccc1F | 38.5% (active) |
| N#Cc1ccccc1Sc1ccccc1C(=O)OCC(=O)NC1CCCCC1 | 27.3% (active) |
| Fc1cc(F)c2nc(Nc3nc4c(F)cccc4s3)sc2c1 | 9.6% (active) |
| COc1ccc(CCNC(=O)CSc2nc(-c3ccc(OC)c(OC)c3)ccc2C#N)cc1 | 26% (active) |
| O=C(Nc1c(Br)cc2c(c1Br)Cc1cc([N+](=O)[O-])ccc1-2)C(Cl)Cl | 51.1% (active) |
| C=CCn1c(=NC(=O)c2cccs2)sc2cc(NC(C)=O)ccc21 | 9.74% (active) |
| CCCc1nc(SCC(=O)Nc2ccc(S(=O)(=O)N(C)C)cc2)c2ccccc2n1 | 34.5% (active) |
| Cc1nc(-c2ccccc2)sc1-c1nc(-c2ccccc2)ncc1S(=O)(=O)c1ccccc1 | 8.54% (inactive) |
| O=C(COC(=O)c1ccc2c(c1)OCCO2)NCc1ccccc1Cl | 29.8% (active) |
| C=CCn1c(=NC(=O)c2ccc(S(=O)(=O)N3CCCC3)cc2)sc2cc(NC(C)=O)ccc21 | 29.4% (active) |

| SMILES | inhibition |
| --- | --- |
| Cc1cc2c(cc1C)N1C(=O)c3cc4ccccc4cc3NC(=O)C1C(=O)N2 (stereo not drawn) | 12.3% (active) |
| Cc1cc(Br)ccc1NC(=O)c1sc2ncn(CC(=O)N3CCN(c4ccccn4)CC3)c(=O)c2c1C | 5.44% (inactive) |
| Cc1ccc(-c2cc(C(=O)NCc3cn(C)nc3C)c3cc(Br)ccc3n2)cc1 | 18.5% (active) |
| CCOc1ccc(C(=O)COC(=O)c2ccc(-n3cnnn3)cc2)cc1 | 27.8% (active) |
| O=C(Oc1ccccc1)Oc1ccc2c(c1)oc(=O)c1ccccc12 | 46.9% (active) |
| Cc1nc2nc(SCC(=O)c3ccccc3)[nH]c2cc1Br | 28.4% (active) |
| O=C(C1=C(O)C(=O)N(Cc2ccccc2)C1c1ccco1)c1ccco1 (stereo not drawn) | 31.8% (active) |
| CC1(C)Cc2ccccc2-c2[nH]c(=S)[nH]c(=O)c21 | 9.89% (active) |
| O=C(Nc1cccc(S(=O)(=O)Nc2ccc(Cl)cc2)c1)c1ccc2c(c1)OCCO2 | 23.1% (active) |
| Cc1cccc(Nc2nc3c(S(=O)(=O)c4ccccc4)nnn3c3ccccc23)c1C | 41.2% (active) |
| CC(C)OCCCNC(=O)c1cc(Sc2ccc(F)cc2)nc2ccccc12 | 25.9% (active) |
| N#C/C=C1\Sc2ccccc2C(=O)N1CC(=O)N1CCN(S(=O)(=O)c2ccccc2)CC1 | 22.1% (active) |
| CCOc1cc2ccccc2cc1C(=O)Nc1ccccn1 | 12.1% (active) |
| N#Cc1ccccc1NC(=O)c1cccc(COc2ccc(Cl)cc2Cl)c1 | 15.1% (active) |
| COC(=O)C1=C(C)N(Cc2ccccc2C(F)(F)F)C(=NCc2ccc(OC)cc2)NC1c1cccc(C(F)(F)F)c1 (stereo not drawn) | 6.91% (inactive) |
| S=c1[nH]c2ccccc2c2ccccc12 | 14.6% (active) |
| CC(=O)c1sc2nc(SCC(=O)N3CCCCC3)[nH]c(=O)c2c1C | 25.6% (active) |
| CCn1nnc2cc(C(=O)Nc3ccc(C(=O)OC(C)C)cc3)ccc21 | 25.6% (active) |
| COCCNC(=O)c1cc2c(Br)ccc(Br)c2nc1N | 16.4% (active) |
| CCc1ccc(NC(=O)CSc2nnc(-c3cnccn3)n2Cc2ccco2)cc1 | 22.4% (active) |
| Cc1cc(C)cc(NC(=O)C2CCCN(S(=O)(=O)c3ccc4[nH]c(=O)ccc4c3)C2)c1 (stereo not drawn) | 23.8% (active) |

| SMILES | inhibition |
| --- | --- |
| O=C(O)CCCCCNc1ncnc2ccc(Br)cc12 | 28.1% (active) |
| O=C(NCc1ccc(Cl)cc1)c1cc2c(nc3sccn32)s1 | 17.8% (active) |
| COc1cccc(NS(=O)(=O)c2ccc3[nH]cc(C(=O)NCCCOC(C)C)c(=O)c3c2)c1 | 18.6% (active) |
| C=CCOc1cccc(C2C(C(=O)c3ccc(C)o3)=C(O)C(=O)N2CCCn2ccnc2)c1 (stereo not drawn) | 19.4% (active) |
| CCOc1cccc(NC(=O)Cn2nc(-c3ccc4c(c3)OCCO4)ccc2=O)c1 | 14.5% (active) |
| CCCOc1ccc(C2C(C(=O)c3ccc(C)o3)=C(O)C(=O)N2CCCn2ccnc2)cc1 (stereo not drawn) | 53% (active) |
| O=C(O)CCC(=O)Nc1nc2ccc([N+](=O)[O-])cc2s1 | 5.06% (inactive) |
| N#Cc1c(N)nc2c3c(sc(=N)c2c1N)NC(=O)CC3c1ccccc1Cl (stereo not drawn) | 24.9% (active) |
| O=C1COc2ccc(C(=O)COC(=O)c3ccccc3Cl)cc2N1 | 24.8% (active) |
| Cc1c(-c2ccccc2)nc(N)c(C#N)c1-c1cccs1 | 18.6% (active) |
| CCn1c(SCC(=O)Nc2cccc(F)c2)nnc1-c1cc2cc(Br)ccc2o1 | 40.1% (active) |
| CCOC(=O)c1c(C)[nH]c(C(=O)OCC(=O)c2ccc(OC)cc2OC)c1C | 45.1% (active) |
| COc1ccc(-c2csc(NC(=O)c3ccc(N4C(=O)CCC4=O)cc3)n2)cc1OC | 15.2% (active) |
| O=C(N=C1SC2CS(=O)(=O)CC2N1Cc1ccccc1)c1ccccc1 (stereo not drawn) | 34.1% (active) |
| COC(=O)c1ccc(NC(=S)Nc2cccc(C)n2)cc1 | 11% (active) |
| COc1cccc(-c2ccc(C#N)c(SCC(=O)NCCc3ccc(Cl)cc3)n2)c1 | 7.22% (inactive) |
| Cc1ccc(-n2ncc3c(=O)n(-c4ccc(C)c(C)c4)c(-c4ccco4)nc32)cc1 | 8.17% (inactive) |
| COc1ccc(Cl)cc1NC(=O)Cn1nc(-c2ccc(C)cc2)n(C)c1=S | 12.2% (active) |
| COCCCNc1nc2c(-c3cccc(C)c3)nnn2c2ccc(Cl)cc12 | 19.2% (active) |
| Cc1ccc(-n2c(SCC(=O)NCCC3=CCCCC3)nc3n[nH]c(C)c3c2=N)cc1Cl | 22.1% (active) |
| O=C1C(=O)N(CCN2CCOCC2)C(c2cccc(Cl)c2)/C1=C(/O)c1ccc2c(c1)OCO2 (stereo not drawn) | 26.7% (active) |

From PubChem BioAssay AID651571 (The Scripps Research Institute Molecular Screening Center, 2012)
